NS1 function inh = blocks influenza NS1 protein function | Potency, µM (series often up to 46.1 µM), without a hit: at the top dose activity, positive = more growth | 270,000 tested, 0.4% active; note: potency is the fitted concentration of half-maximal effect; actives are rising curves; nearly all actives have a fitted effect of over 50% in size
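Growth recovery, yeast-based: influenza A NS1 expressed in S. cerevisiae causes slow growth, and suppressors are detected by OD600. The parent strain without NS1 is used as positive control.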
SARS PLP yeast = blocks SARS-CoV papain-like protease in a yeast assay | S. cerevisiae expressing SARS-CoV PLpro, growth rescue | Potency, µM (titrated, usually from 32.9 µM), for inactives: at the highest dose activity, positive = growth rescue, actives largely listed as activators | 330,000 tested, 0.19% active | AID 485353; note: potency is the fitted concentration of half-maximal effect; 0% is about no effect; nearly all actives have a fitted effect of over 55% in size
Shiga inhibitor = Shiga toxin inhibition | Vero cells, Shiga toxin protein synthesis inhibition reporter | inhibition, % at 38.7 µM | 290,000 tested, 9.2% active; in the data active = inhibition mostly above about 28%, no sharp cut-off; inactive = mostly below about 43%; note: 0% is about no effect
Cycloheximide cs = counter-screen for Shiga toxin inhibitors: cycloheximide protein synthesis inhibition. cell reporter, cycloheximide protein synthesis inhibition counterscreen. max response, %. 300,000 tested, 12% active; in the data active = max response mostly above about 13%, no sharp cut-off; inactive = mostly below about 14%; note: read at 38.3 µM for the half of the compounds with a filed dose; 0% is about no effect
* marks the source's active call; other numbers are inactive results; ? = inconclusive; nt = not tested or not shown. Compounds with a hit are over-represented: about 12% of the library has one in this group of screens. Unless noted, calls come from the whole dose curve.

SMILES | NS1 function inh | SARS PLP yeast | Shiga inhibitor | Cycloheximide cs
CC(=C/c1ccco1)/C=N/N1CCN(c2ccccc2)CC1 | 5% | -8% | 86* | 46*
N#C/C(=C\c1ccncc1)c1nc2ccccc2[nH]1 | nt | -2% | 106* | 32*
O=C(CSc1ncccn1)N/N=C/c1ccc2c(c1)OCO2 | 7% | -5% | 25 | 34*
CCOC(=O)C1CCN(S(=O)(=O)c2ccc(Cl)s2)CC1 | 8% | 7% | 38 | 1
CCn1ncc(/C=N\NC(=O)c2csc3ccccc23)c1C | 16% | 1% | 53* | 12
O=C(CN1CCCCCCC1)N/N=C/c1ccc(F)c(F)c1 | 2% | 9% | 30 | 2
COC(=O)c1cc([N+](=O)[O-])c(-n2ccnc2)c([N+](=O)[O-])c1 | -3% | -4% | -2 | -4
Cc1[nH]nc(Nc2ccc(O)cc2)c1[N+](=O)[O-] | 3% | -1% | 16 | 10
O=C(Nc1nnc(C2CC2)s1)C1Cc2ccccc2CN1S(=O)(=O)c1cccs1 (stereo not drawn) | -15% | ? | 75* | 17*
Cc1cc(C)c(C(=O)COc2cccnc2[N+](=O)[O-])cc1C | -25% | 3% | -11 | 5
O=C(Cn1cc(C(F)(F)F)cc(Cl)c1=O)NCc1ccc(F)cc1 | 4% | 0% | 87* | 23
O=C(c1ccc(F)cc1Cl)N1CCN(S(=O)(=O)c2cccs2)CC1 | -7% | -3% | -8 | -2
Cc1ccc(-c2nn(-c3cccc(F)c3)cc2CNCc2cccnc2)o1 | 1% | -1% | 27 | 10*
CSc1ccccc1NC(=O)Nc1cccc(F)c1 | -46% | -2% | 41* | 22*
O=C(c1ccc(Cl)cc1)c1oc2ccccc2c1CS(=O)c1ccc(Cl)cc1 (stereo not drawn) | -23% | 3% | 24 | 9
COc1ccc2c(c1OC)C(=O)N1c3cccc(Cl)c3C(=O)OC21 (stereo not drawn) | 0% | -7% | 1 | 4
CC(C)(C)C(=O)Cn1ncc(N2CCOCC2)c(Cl)c1=O | -1% | 0% | 32* | 17*
COCCCNCCOc1ccc(C(C)(C)c2ccccc2)cc1 | -16% | -29% | -11 | -8
O=c1[nH]nc(SCc2nc3ccccc3s2)n1C1CC1 | 1% | 0% | 103* | 52*
CSc1ccccc1NC(=O)C1=CC(c2cccs2)=NS(=O)(=O)N1C | -2% | -2% | 15* | 4
Cc1nn(-c2ccccc2)c(C)c1/C=C1\C(=O)N(C)C(=S)N1C | nt | -1% | -9 | 16
O=[N+]([O-])c1ccccc1/C=C/C=N/N1CCCCC1 | 1% | 0% | 63* | 66*
O=S(=O)(c1cc(Cl)ccc1Cl)N1CCC2(CC1)OCCO2 | -2% | -3% | -27 | 1
O=C(COc1ccccc1)Nc1ccc2c(c1)nc1n2CCSC1 | 6% | 1% | 146 | 24*
CCC(N=c1cc(-c2ccc(OC)c(OC)c2)oc2ccc(C)cc12)C(=O)O (stereo not drawn) | -8% | 16% | 16 | 21*
CCc1ccc(N(CC(=O)NC(C)(C)CC)C(=O)CCC(=O)Nc2nccs2)cc1 | -1% | 1% | -9 | -2
CCC1CCCCN1C(=O)CCn1ccnc1 (stereo not drawn) | nt | 2% | -2 | -7
Nc1nc(Nc2cccc(Cl)c2)n[nH]1 | 9% | 0% | 26 | 5
